# Experimental data from PubChem BioAssay (NCATS).
# “And” between values parts separate entries of the source, which are not always exact repeats. Identical values can stand only once. Unmarked numbers belong to inactive results. Records with an inconclusive call do not appear. A call without a number means that no potency is given here. The source made the active and inactive calls. Unless noted, calls follow the shape of the dose curve; as a rule, active = well fitted curve in the direction sought with a large enough effect; inconclusive = small, poorly fitted or top-dose-only effect, or another doubt; inactive = no such curve, though single readings can be large; an effect the other way counts as inactive or inconclusive.
# Legend:
# [1] = qHTS Assay for Identification of Small Molecule Antagonists for NFkB Signaling Pathway (AID 895; active = well fitted inhibition curve with a large enough effect in the signal ratio, with a control signal flat, not every such curve was filed as active; the % refers to the signal ratio; also: potency is read from the fitted curve at half-maximal effect)
# Procedure, shortened: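 NFkB-bla ME-180 cervical carcinoma cells with beta-lactamase reporter under NFkB response element; compounds added, then TNF alpha at 10 pM final (EC50), 5 h at 37 C. LiveBLAzer substrate 2 h, room temperature; emission 460/530 nm at 405 nm excitation.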
# [2] = target: Muscarinic acetylcholine receptor M1 (Rattus norvegicus) (UniProt P08482); experiment: qHTS Assay for Antagonists of Acetylcholine Muscarinic M1 Receptor: Kinetic Measurement of Intracellular Calcium Response (AID 943);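 also: Fluo-4 calcium signal as peak divided by basal fluorescence over 4 min; series mostly up to about 35 µM; nearly all actives have a fitted effect of over 75% in size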
# Chain of Muscarinic acetylcholine receptor M1 (Rattus norvegicus) (P08482 whole entry, looked up): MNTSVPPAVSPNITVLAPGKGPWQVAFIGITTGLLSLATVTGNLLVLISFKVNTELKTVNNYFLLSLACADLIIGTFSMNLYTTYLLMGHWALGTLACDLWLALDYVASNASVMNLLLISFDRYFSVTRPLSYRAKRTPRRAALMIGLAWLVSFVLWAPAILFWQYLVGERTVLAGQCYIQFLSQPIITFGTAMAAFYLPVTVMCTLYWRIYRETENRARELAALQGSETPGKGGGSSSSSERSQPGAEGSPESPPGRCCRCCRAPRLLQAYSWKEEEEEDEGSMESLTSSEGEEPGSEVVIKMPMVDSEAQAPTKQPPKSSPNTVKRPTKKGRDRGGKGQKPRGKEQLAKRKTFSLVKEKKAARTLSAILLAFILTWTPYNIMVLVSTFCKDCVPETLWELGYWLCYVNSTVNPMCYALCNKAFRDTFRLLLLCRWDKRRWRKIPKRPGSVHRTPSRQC
# Procedure, shortened: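 Quantitative HTS in CHO-M1 (rat receptor) cells: 10 min compound exposure ahead of 100 nM carbachol, Fluo-4 fluorescence followed 4 min, value expressed as peak-to-basal ratio.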
# [3] = target: Pyruvate kinase (Leishmania mexicana) (UniProt Q27686); experiment: qHTS Validation Assay for Inhibitors of Leishmania Mexicana Pyruvate Kinase (AID 945)
# Chain of Pyruvate kinase (Leishmania mexicana) (Q27686 2-499 E452W): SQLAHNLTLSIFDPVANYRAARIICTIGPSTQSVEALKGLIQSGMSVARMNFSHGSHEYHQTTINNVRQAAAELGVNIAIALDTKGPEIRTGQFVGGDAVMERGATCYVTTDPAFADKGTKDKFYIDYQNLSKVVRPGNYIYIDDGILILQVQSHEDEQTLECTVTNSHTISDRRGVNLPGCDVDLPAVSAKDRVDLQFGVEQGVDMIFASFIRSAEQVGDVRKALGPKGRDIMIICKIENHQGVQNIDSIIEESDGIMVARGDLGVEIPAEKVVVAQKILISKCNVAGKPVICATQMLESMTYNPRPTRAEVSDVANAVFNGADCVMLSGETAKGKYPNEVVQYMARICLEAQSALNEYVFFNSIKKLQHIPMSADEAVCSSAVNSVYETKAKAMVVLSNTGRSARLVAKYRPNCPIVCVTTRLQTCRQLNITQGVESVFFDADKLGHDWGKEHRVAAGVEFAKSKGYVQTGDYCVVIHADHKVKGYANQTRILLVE
# Procedure, shortened: (§1)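 Compounds are tested as eight-point concentration series. Reactions contain 0.2 nM LmPYK E451W, 0.5 mM PEP, 0.1 mM ADP, 7 mM MgCl2 and 50 mM KCl at pH 7.2, run 1 h at room temperature, then read by PKLight luminescence.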
# [4] = target: Pyruvate kinase (Leishmania mexicana) (UniProt Q27686); experiment: qHTS Validation Assay for Activators of Leishmania Mexicana Pyruvate Kinase (AID 959); settings: purified L. mexicana pyruvate kinase, enzyme activity
# Procedure, shortened: as §1
# [5] = target: Tyrosyl-DNA phosphodiesterase 1 (Homo sapiens) (UniProt Q9NUW8); experiment: Confirmation Assay for Inhibitors of Tyrosyl-DNA Phosphodiesterase (TDP1) (AID 489007); settings: recombinant human TDP1 enzymatic activity, dose-response; also: potency is read from the fitted curve at half-maximal effect; nearly all actives have a fitted effect of over 40% in size
# Chain of Tyrosyl-DNA phosphodiesterase 1 (Homo sapiens) (Q9NUW8 whole entry, looked up): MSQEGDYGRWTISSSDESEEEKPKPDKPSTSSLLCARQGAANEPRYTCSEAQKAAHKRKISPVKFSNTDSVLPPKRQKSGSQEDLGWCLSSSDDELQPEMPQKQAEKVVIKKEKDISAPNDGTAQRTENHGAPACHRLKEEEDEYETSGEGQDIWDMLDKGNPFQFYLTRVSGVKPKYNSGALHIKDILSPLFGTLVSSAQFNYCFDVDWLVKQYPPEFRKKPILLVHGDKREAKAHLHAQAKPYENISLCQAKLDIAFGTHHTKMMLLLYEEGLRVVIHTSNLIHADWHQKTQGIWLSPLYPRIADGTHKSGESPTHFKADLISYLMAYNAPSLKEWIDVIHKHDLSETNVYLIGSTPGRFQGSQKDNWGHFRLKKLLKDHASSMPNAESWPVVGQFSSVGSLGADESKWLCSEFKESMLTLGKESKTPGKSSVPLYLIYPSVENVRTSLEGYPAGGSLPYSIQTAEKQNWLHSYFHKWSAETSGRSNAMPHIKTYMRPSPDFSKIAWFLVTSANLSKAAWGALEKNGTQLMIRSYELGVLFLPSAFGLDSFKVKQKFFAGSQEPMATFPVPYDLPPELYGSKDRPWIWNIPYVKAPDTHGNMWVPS
# Procedure, shortened: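 Loss of AlphaScreen signal reports Tdp1 cleavage of a dual-labelled DNA substrate. Conditions: 1 nM E. coli-derived enzyme, 15 nM substrate, 15 min compound preincubation, 5 min reaction, 10 min bead incubation, all at room temperature.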
# [6] = target: Cytochrome P450 2C19 (Homo sapiens) (UniProt P33261); experiment: qHTS Assay for Inhibitors and Substrates of Cytochrome P450 2C19 (AID 899); also: nearly all actives have a fitted effect of over 60% in size; also: potency is read from the fitted curve at half-maximal effect
# Chain of Cytochrome P450 2C19 (Homo sapiens) (P33261 whole entry, looked up): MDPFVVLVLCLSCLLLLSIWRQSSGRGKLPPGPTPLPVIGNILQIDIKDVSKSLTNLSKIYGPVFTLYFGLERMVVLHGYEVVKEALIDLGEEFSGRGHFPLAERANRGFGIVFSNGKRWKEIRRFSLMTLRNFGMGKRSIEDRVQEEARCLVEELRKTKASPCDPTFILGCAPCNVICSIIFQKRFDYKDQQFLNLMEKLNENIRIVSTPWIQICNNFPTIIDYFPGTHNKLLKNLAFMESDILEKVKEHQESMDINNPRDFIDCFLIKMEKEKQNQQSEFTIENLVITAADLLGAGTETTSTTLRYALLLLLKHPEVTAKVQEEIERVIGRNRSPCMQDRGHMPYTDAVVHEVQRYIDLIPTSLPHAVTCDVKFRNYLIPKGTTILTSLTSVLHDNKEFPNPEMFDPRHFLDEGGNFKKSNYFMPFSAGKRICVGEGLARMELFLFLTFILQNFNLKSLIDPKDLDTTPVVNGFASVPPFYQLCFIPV
# Procedure, shortened: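 NADPH-dependent conversion of Luciferin-H EGE (10uM, at KM) by 5nM enzyme in 50mM KPO4, 60 min at 37C following 10 min compound preincubation. Stopped with luciferin detection buffer; luminescence read after 20 min.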
# [7] = target: Pyruvate kinase PKM (Homo sapiens) (UniProt P14618); experiment: qHTS Assay for Inhibitors of Human Muscle Pyruvate Kinase (AID 958)
# Procedure, shortened: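 Screening used highly purified human pyruvate kinase M2 under submaximal activity, with PEP at its Km and ADP below Km. After an hour at room temperature, ATP was read by luciferase luminescence.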
# [8] = S16 Schwann cell viability assay (CellTiter-Glo assay) (AID 624031);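 also: native untransfected S16 rat Schwann cells; cellular ATP luminescence as a viability measure; series mostly up to about 58 µM; nearly all actives have a fitted effect of over 70% in size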
# Procedure, shortened: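 Parental S16 cells, 24 h compound, 37 °C. ATP-luminescence viability; DMSO = 0% activity, empty wells as reference; curves classified by fit quality and efficacy.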
# [9] = target: Cytochrome P450 2C9 (Homo sapiens) (UniProt P11712); experiment: qHTS Assay for Inhibitors and Substrates of Cytochrome P450 2C9 (AID 883); also: nearly all actives have a fitted effect of over 60% in size
# Chain of Cytochrome P450 2C9 (Homo sapiens) (P11712 whole entry, looked up): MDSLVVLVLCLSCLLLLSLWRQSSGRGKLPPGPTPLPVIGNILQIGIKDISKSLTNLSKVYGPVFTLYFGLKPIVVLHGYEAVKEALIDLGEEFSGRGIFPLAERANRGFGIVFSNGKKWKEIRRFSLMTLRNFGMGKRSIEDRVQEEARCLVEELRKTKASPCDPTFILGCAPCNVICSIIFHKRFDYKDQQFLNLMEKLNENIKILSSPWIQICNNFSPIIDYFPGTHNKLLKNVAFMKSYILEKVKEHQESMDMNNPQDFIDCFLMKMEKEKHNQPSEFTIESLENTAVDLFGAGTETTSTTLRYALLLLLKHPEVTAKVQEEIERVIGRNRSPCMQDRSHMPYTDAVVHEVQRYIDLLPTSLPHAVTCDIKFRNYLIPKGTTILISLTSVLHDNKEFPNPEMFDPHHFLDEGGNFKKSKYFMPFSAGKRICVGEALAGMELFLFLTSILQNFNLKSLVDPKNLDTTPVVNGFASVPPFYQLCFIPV
# Procedure, shortened: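 A luminogenic readout tracked human CYP2C9 (10nM) converting deoxyluciferin (100uM, at KM) in 25mM KPO4 during 60 min at 37C with regenerated NADPH. Values normalized to 57uM sulphaphenazole as complete inhibition.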
# [10] = target: Cytochrome P450 3A4 (Homo sapiens) (UniProt P08684); experiment: qHTS Assay for Inhibitors and Substrates of Cytochrome P450 3A4 (AID 884); also: nearly all actives have a fitted effect of over 50% in size; also: potency is read from the fitted curve at half-maximal effect
# Chain of Cytochrome P450 3A4 (Homo sapiens) (P08684 whole entry, looked up): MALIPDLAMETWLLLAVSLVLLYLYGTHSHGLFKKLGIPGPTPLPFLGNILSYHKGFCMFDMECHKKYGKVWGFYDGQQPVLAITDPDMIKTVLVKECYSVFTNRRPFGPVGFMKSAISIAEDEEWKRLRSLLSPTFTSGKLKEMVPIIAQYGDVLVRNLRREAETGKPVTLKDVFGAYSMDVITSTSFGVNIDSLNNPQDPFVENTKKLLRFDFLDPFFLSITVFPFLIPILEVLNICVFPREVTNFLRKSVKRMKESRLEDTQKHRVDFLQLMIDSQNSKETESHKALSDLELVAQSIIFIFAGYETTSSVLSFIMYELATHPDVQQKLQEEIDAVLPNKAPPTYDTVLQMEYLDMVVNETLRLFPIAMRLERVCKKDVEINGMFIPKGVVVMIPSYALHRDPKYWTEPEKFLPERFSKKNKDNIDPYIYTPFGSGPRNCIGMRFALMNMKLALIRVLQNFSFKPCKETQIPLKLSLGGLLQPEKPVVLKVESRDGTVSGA
# Procedure, shortened: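 Luminescent readout of luciferin produced by CYP3A4 (20 nM) dealkylation of Luciferin-PPXE, 25 uM (its KM). NADPH-driven reaction ran 60 min at RT after 10 min compound preincubation; data scaled to 57 uM ketoconazole as 100% inhibition.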
# [11] = qHTS Assay for Identification of Small Molecule Agonists for Hypoxia Response Element Signaling Pathway (AID 914; active = well fitted activation curve with a large enough effect in the signal ratio, with a control signal flat, not every such curve was filed as active; the % refers to the signal ratio; also: potency is read from the fitted curve at half-maximal effect); settings: ME-180 (cervical carcinoma) HRE-bla reporter, beta-lactamase ratio, CoCl2, 17 h; activation: active compounds read high
# Procedure, shortened: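 A beta-lactamase reporter under hypoxia response element control in ME-180 cells served as the system. Compound titrations plus EC50 CoCl2 ran 17 h at 37 degrees Celsius; AC50 values were fitted from %Activity.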
# [12] = target: Alpha-galactosidase A (Homo sapiens) (UniProt P06280); experiment: Counterscreen for Glucocerebrosidase Inhibitors: qHTS Assay for Human alpha-Galactosidase at pH 4.5 (AID 992)
# Chain of Alpha-galactosidase A (Homo sapiens) (P06280 whole entry, looked up): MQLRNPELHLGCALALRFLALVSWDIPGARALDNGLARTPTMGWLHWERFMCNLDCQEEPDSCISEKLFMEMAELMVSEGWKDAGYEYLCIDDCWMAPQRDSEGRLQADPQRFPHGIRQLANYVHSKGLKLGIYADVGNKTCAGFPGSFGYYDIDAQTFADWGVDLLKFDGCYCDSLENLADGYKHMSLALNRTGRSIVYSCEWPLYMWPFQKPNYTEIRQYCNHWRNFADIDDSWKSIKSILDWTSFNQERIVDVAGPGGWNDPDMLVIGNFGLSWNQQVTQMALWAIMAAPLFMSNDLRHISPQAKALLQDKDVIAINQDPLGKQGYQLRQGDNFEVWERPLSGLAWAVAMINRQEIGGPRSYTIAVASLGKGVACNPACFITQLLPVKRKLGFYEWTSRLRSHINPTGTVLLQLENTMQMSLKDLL
# Procedure, shortened: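 Citrate buffer pH 4.5, Tween-20 0.005%. Enzyme 2 nM, substrate 80 uM, 20 min RT. Stop pH 10. Fluorescence Ex 365/Em 440. AC50 by Hill fit.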
# [13] = target: Lysosomal acid glucosylceramidase (Homo sapiens) (UniProt P04062); experiment: Glucocerebrosidase-p2 (AID 348; in the data active = potency below about 10 µM; also: potency is read from the fitted curve at half-maximal effect); settings: purified GBA, blue fluorogenic substrate, 40 min
# Chain of Lysosomal acid glucosylceramidase (Homo sapiens) (P04062 whole entry, looked up): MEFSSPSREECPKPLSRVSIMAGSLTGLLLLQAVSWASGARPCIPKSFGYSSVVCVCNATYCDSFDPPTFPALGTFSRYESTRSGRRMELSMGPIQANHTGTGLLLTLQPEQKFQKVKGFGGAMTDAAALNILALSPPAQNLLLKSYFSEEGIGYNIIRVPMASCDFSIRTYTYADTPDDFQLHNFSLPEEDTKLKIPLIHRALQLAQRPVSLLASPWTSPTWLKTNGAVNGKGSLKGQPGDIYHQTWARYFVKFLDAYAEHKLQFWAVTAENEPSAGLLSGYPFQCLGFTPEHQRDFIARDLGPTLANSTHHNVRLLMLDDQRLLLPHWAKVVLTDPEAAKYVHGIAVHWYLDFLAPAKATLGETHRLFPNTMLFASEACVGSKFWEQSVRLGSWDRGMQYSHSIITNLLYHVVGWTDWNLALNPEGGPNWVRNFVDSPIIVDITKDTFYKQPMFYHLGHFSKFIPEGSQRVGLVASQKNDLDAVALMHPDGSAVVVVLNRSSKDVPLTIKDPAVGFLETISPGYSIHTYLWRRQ
# Procedure, shortened: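 Normal human glucocerebrosidase (0.2 nM) with blue fluorogenic substrate (80 uM final) in citrate/phosphate pH 5.9 with 10mM sodium taurocholate, 0.01% tween-20; 40 min RT, NaOH/glycine stop; fluorescence Ex 365/Em 440; AC50 from a titration from 0.6 nM upwards.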
# [14] = target: Cytochrome P450 2D6 (Homo sapiens) (UniProt P10635); experiment: qHTS Assay for Inhibitors and Substrates of Cytochrome P450 2D6 (AID 891); also: nearly all actives have a fitted effect of over 60% in size; also: potency is read from the fitted curve at half-maximal effect
# Chain of Cytochrome P450 2D6 (Homo sapiens) (P10635 whole entry, looked up): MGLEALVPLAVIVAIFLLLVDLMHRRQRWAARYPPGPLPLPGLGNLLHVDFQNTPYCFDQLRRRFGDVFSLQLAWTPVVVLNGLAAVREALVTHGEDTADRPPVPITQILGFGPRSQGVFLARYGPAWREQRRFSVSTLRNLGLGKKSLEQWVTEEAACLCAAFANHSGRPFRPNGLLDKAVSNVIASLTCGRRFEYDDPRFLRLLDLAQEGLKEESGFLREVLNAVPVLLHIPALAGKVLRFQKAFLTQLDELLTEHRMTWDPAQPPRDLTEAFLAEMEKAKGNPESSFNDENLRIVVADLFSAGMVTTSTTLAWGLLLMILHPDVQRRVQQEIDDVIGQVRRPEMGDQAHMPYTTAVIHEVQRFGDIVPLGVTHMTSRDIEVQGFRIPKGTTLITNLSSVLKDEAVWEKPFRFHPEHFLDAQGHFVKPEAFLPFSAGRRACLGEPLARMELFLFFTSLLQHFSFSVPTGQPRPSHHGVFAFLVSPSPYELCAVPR
# Procedure, shortened: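 Luminescent read-out of luciferin formed by 5 nM human CYP2D6 demethylating 30 uM Luciferin-ME EGE (Km level) over 60 min at room temperature after NADPH regeneration addition. Data normalized to full inhibition by 1.43 uM quinidine.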
# [15] = Confirmation and Secondary Assay for Modulators of Hemoglobin Beta Chain Splicing at IVS2 654 locus (AID 910);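 also: per-well total GFP intensity by laser scanning cytometry after 2-day treatment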
# Procedure, shortened: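 HeLa cells stably carrying EGFP interrupted by mutant beta-globin IVS2-654 intron (CMV-driven) were treated with compound for 2 days at 37C; corrected splicing was scored as total peak GFP intensity per well (488 nm excitation, 500-520 nm emission).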
# [16] = Confirmation and Secondary Assay for Modulators of Hemoglobin Beta Chain Splicing at IVS2 705 locus (AID 930);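 also: HeLa cells stably expressing the EGFP-705 splicing reporter; GFP fluorescence per well restored by corrected splicing of the IVS2-705 intron in EGFP; series mostly up to about 46 µM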
# Procedure, shortened: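 Fluorescence gain (488 nm laser, 500-520 nm PMT) reflects restored correct splicing of a mutant IVS2-705 intron inside EGFP in stably transfected HeLa cells after 2-day compound treatment.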
structure (smiles),measurement,setting,value
NC(=O)c1cc[n+](CC2=C(C(=O)O)N3C(=O)[C@@H](NC(=O)[C@H](c4ccccc4)S(=O)(=O)[O-])[C@@H]3SC2)cc1,Potency,[1],inactive
same,Potency,[2],inactive
same,outcome,[3],inactive
same,Potency,[4],3.16 µM (active)
same,Potency,[5],12.6 µM (active)
CO/N=C(\C(=O)N[C@@H]1C(=O)N2C(C(=O)O)=C(COC(C)=O)CS[C@@H]12)c1csc(N)n1,Potency,[1],inactive
same,Potency,[6],inactive
same,outcome,[3],inactive
same,outcome,[7],inactive
same,Potency,[4],25.1 µM (active)
same,Potency,[8],inactive
Cc1cccc(C)c1OC[C@H](C)N,Potency,[9],inactive
same,Potency,[10],inactive
same,Potency,[1],0.794 µM (active)
same,activation,[11],-2.33% and -23.1%
same,outcome,[12],inactive
COC(=O)N1CCC2(CC1)CN(c1ccncc1)C2,Potency,[13],> 11.4 µM
O=c1c(-c2cccs2)nc2cnc(Oc3cccc(Cl)c3)nc2n1C1CC1,Potency,[13],> 11.4 µM
same,Potency,[11],3.16 µM (active)
N[C@H](C(=O)N[C@@H]1C(=O)N2C(C(=O)O)=C(Cl)CS[C@@H]12)c1ccccc1,Potency,[1],inactive
same,Potency,[2],inactive
same,outcome,[12],inactive
C[C@@H](COc1ccccc1)N(CCCl)Cc1ccccc1,Potency,[14],158 nM (active)
same,Potency,[6],2 µM (active)
O=C(C1CCCCC1)N1CC(=O)N2CCc3ccccc3[C@@H]2C1,Potency,[9],inactive
same,Potency,[14],inactive
O=C(O)CNC(=O)[C@@H](CS)Cc1ccccc1,Potency,[1],inactive
same,Potency,[2],inactive
same,outcome,[3],inactive
CN1CCN(c2ncc3nc(-c4ccccc4)c(=O)n(CCC#N)c3n2)CC1,Potency,[13],> 11.4 µM
same,Potency,[11],3.16 µM (active)
C[C@@H](C[N+](C)(C)C)OC(N)=O,Potency,[9],inactive
same,Potency,[1],inactive
same,Potency,[2],inactive
same,outcome,[12],inactive
COc1ccccc1CNc1ncnc2ccc(-c3ccc(N(C)C)cc3)cc12,Potency,[13],> 11.4 µM
same,Potency,[10],2 µM (active)
same,Potency,[15],inactive
same,outcome,[16],inactive
C[C@@]12CC[C@@H]3c4ccc(O)cc4CC[C@H]3[C@H]1CC[C@H]2O,Potency,[9],inactive
same,Potency,[14],inactive
CC(C)(Oc1ccc([C@@H]2CC2(Cl)Cl)cc1)C(=O)O,Potency,[1],inactive
same,activation,[11],-18.9%
C[C@@](N)(Cc1ccc(O)c(O)c1)C(=O)O,Potency,[14],inactive
same,Potency,[6],inactive
same,Potency,[15],inactive
same,outcome,[16],inactive
CO[C@H]1C[C@@H](O[C@@H]2[C@H](C)[C@H](O[C@@H]3O[C@@H](C)C[C@@H](N(C)C)[C@@H]3O)[C@H](C)C[C@]3(CO3)C(=O)[C@H](C)[C@H](O)[C@H](C)[C@H](C)OC(=O)[C@@H]2C)O[C@@H](C)[C@H]1O,Potency,[8],inactive
CC1(C)O[C@@H]2C[C@H]3[C@H]4C[C@H](F)C5=CC(=O)C=C[C@@]5(C)[C@@H]4[C@H](O)C[C@]3(C)[C@]2(C(=O)CO)O1,Potency,[6],inactive
same,Potency,[8],inactive
CC(=O)O[C@@H](C)C[N+](C)(C)C,Potency,[2],inactive
same,outcome,[3],inactive
CN1[C@@H](CC(=O)c2ccccc2)CCC[C@@H]1C[C@@H](O)c1ccccc1,Potency,[9],inactive
same,Potency,[14],251 nM (active) and 79.4 nM (active) and 10 nM (active)
same,Potency,[6],inactive
same,outcome,[3],inactive
